# High-throughput results as filed in PubChem.
# MsrA inh = inhibits bovine methionine sulfoxide reductase A | purified bovine MsrA, absorbance read-out | 360,000 compounds, 0.75% hits | inhibition, % at 15.5 µM;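 note: 0% = vehicle wells with enzyme and 100% = reference inhibitor wells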
# GC-B act = GC-B (human) receptor activation. HEK293-GC-B cells, CNP EC30, cGMP TR-FRET; 0% at EC30 CNP, 100% saturating CNP. P20594. 370,000 compounds, 0.11% hits. activation, % at 10 µM;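 active = activation at 10 µM reaching about 35% in either raw or pattern-adjusted values, limit read from the data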
# Target sequence (P20594 whole entry, looked up): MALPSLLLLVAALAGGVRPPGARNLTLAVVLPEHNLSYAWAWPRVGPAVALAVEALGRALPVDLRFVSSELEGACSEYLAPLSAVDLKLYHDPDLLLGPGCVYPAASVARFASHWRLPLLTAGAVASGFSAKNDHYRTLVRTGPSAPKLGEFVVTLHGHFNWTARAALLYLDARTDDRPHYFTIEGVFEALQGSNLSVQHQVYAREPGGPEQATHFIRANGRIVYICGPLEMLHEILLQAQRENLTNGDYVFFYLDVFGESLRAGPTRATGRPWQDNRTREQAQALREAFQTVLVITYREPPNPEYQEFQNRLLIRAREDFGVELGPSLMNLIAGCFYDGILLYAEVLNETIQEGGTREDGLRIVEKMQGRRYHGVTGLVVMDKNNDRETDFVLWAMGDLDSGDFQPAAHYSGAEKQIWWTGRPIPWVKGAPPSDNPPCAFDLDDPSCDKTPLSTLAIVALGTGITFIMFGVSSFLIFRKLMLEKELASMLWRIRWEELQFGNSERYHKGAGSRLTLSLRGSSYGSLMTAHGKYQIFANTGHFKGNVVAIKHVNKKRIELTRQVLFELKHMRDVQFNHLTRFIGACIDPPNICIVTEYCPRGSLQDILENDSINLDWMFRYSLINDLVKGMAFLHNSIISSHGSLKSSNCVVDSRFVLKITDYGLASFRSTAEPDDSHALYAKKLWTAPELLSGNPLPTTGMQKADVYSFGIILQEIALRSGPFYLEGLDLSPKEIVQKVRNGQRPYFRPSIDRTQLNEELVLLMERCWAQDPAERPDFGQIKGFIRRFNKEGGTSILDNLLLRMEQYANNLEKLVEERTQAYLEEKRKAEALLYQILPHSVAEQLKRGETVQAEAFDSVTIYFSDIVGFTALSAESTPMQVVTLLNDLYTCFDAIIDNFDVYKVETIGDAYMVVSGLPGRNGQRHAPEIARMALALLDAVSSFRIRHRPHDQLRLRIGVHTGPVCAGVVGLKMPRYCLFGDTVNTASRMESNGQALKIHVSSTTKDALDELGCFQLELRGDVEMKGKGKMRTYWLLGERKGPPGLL
# NPR1 activator = GC-A (human) enzyme activation. 370,000 compounds, 0.14% hits. AID 1671463. activation, % at 10 µM. P16066. HEK293 GC-A cells, cGMP TR-FRET, EC30 ANP; 0% at EC30 ANP, 100% saturating ANP; in the data active = activation above about 40%
# bovine MsrA act = activators of bovine methionine sulfoxide reductase A. AID 602163. activation, % at 10.6 µM. 360,000 compounds, 0.3% hits. purified bovine MsrA, absorbance read-out; in the data active = activation above about 7.5%;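 note: 0% = vehicle and 100% = reference activator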
# MsrA inh confirm = confirmation of bovine MsrA inhibitors; AID 651822; 2,300 compounds, 41% hits; shares compounds with MsrA inh; purified bovine MsrA, absorbance read-out; inhibition, % at 15.5 µM;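 note: coupled to thioredoxin reductase with NADPH and selenocystamine and DMSO as substrate; 0% = vehicle only and 100% = full effect of reference inhibitor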
# An asterisk follows results filed as active; nt = no result shown. In the library only some 1.2% were active in any assay of this set; here they are far more common. Cut-off read from the data, not from the text of the source, unless noted: active = inhibition above about 4.5%; inactive = the rest.
SMILES,MsrA inh,GC-B act,NPR1 activator,bovine MsrA act,MsrA inh confirm
COc1ccc(OCCOc2ccc(C)nc2[N+](=O)[O-])cc1,-1,0,2,-1,nt
O=C(Nc1ccc(F)cc1)/C(=C1/CCCCCN1)[N+](=O)[O-],6.4*,-3,4,3,3
Cc1ccc(/C=C(\CCC(=O)O)c2nc3ccccc3s2)cc1[N+](=O)[O-],4,-10,4,-5,nt
COc1cc(/C=N/N=C2/SCC(=O)N2c2ccc(O)cc2)ccc1O,5.6*,0,1,-6,4.6*
COC(=O)c1ccccc1NC(=O)c1cnc2sccn2c1=O,1,-4,5,-2,nt
Clc1ccc(-n2c(SCc3cccc4ccccc34)nnc2-c2ccco2)cc1,nt,-6,-15,nt,nt
COc1ccc(OCCSc2ncccn2)cc1,0,4,13,-11,nt
CC(=O)c1ccc(NC(=O)/C(=C\c2cccs2)NC(=O)c2ccco2)cc1,5.0*,0,3,-13,4.7*
Clc1cncc(Cl)c1N/N=C/c1ccncc1,4.9*,-5,-4,-5,4
Cc1cccc(NC(=O)/C(C#N)=C\c2cc(C)n(-c3ccc(C(=O)O)cc3)c2C)c1,4.7*,1,-3,-4,4
Cc1cc2c(nc1C)CCCN2S(=O)(=O)c1ccc(C(F)(F)F)cc1,0,0,-1,nt,nt
CCCCOc1ccc(C(=O)NC2CCCCN(C(C)C)C2=O)cc1 (configuration not stated),nt,-2,5,nt,nt
O=C(c1ccco1)N1CCN(C(=O)c2ccc(-c3ccc(Cl)cc3)o2)CC1,0,3,5,2,nt
C=CCN1C(=O)[C@@H](CC(=O)NCc2ccccc2)[C@]2(C(=O)OC)CCCCC=C12,nt,0,2,nt,nt
COc1ccc(-n2c(COc3ccccc3)nnc2SCc2nc3ccccc3[nH]2)cc1,nt,-14,-16,nt,nt
COCCCNC(=O)c1cccs1,1,-3,-2,-1,nt
COc1cc2c(cc1OC)CN(C(=O)CCNC(=O)c1ccc(Br)cc1)CC2,1,-3,-6,-3,nt
Cn1c(=O)c(=O)n(C)c2cc(N3CCCCC3)c(NS(=O)(=O)c3ccc([N+](=O)[O-])cc3)cc21,4.8*,-4,0,-2,2
COc1ccc(/C=C2\CC3(OC(=O)c4ccccc4)CCCN2C3)cc1 (configuration not stated),nt,0,1,nt,nt
O=C1N(c2ccccc2)CC2C(c3ccccc3)C(c3ccccc3)N3CCCC123 (configuration not stated),nt,-17,-16,nt,nt
CC(C)C[C@H]1CN([C@@H](Cc2ccccc2)CN2CCC[C@@H]2CN2C(=O)C(=O)NC[C@@H]2Cc2ccc(O)cc2)C(=O)C(=O)N1CC1CCCCC1,4.8*,2,-3,-7,-1
Nn1c(SCC(=O)Nc2cc(C(F)(F)F)ccc2Cl)nnc1-c1n[nH]c2c1CCC2,nt,5,-4,nt,nt
S=C(N/N=C/c1ccc2ncccc2c1)Nc1cccnc1,7.2*,2,-4,3,4
CCN(CC)C(=O)CC[C@H]1CC[C@]2(CCCN(Cc3ccncc3)C2)O1,nt,-1,4,nt,nt
COc1ccc(Nc2nc3ccc(C)cn3c(=O)c2/C=N/O)cc1,5.0*,-3,0,-1,0
SMILES,MsrA inh,GC-B act,NPR1 activator,bovine MsrA act,MsrA inh confirm
c1ccc2c(c1)nc(Nc1ccc3c(c1)OCO3)c1nnnn12,-1,-7,-2,-5,nt
CCC[C@H]1[C@@H](OC(=O)NCc2ccco2)CC[C@@]23CCCN2C(=O)CCC[C@@H]13,nt,-5,-6,nt,nt
Cc1cc(=O)oc2c(C(=O)/C=C\c3cccs3)c(O)ccc12,5.2*,0,2,-6,6.3*
COc1ccccc1-n1c(SCC(=O)Nc2cc(C)on2)nc2c(c1=O)SCC2,2,0,3,-4,nt
c1ccc(Nc2nc3ccccc3n3nnnc23)cc1,8.1*,-4,-5,-2,4.9*
O=S(=O)(Nc1nc2ccccc2nc1OCC(F)(F)F)c1cccs1,4.9*,2,-2,-2,1
COC(=O)N/N=C/c1ccc(-c2cccc(Cl)c2)o1,6.4*,-2,-4,-2,5.1*
O=[N+]([O-])c1ccc(N2CCCC2)c([N+](=O)[O-])c1,9.0*,-3,-2,-5,5.5*
COc1ccc(C(=O)/C=C/c2ccc(O)cc2)cc1,5.0*,-5,1,-2,4
C=CCNC(=O)C1CCN(c2cncnc2)CC1,nt,-11,2,nt,nt
CCCCOC(=O)/C(=C/C=C/c1ccccc1)NC(=O)c1ccccc1,3,0,0,-15,nt
Cc1cc(C(=O)N/N=C/c2c(C)n(C)c3ccccc23)n[nH]1,6.9*,-6,-5,-8,4
CNc1nc(N)c([N+](=O)[O-])c(Nc2cccc(Br)c2)n1,nt,-2,4,nt,nt
Cc1ccc(/C=C2\SC(N)=NC2=O)s1,2,-11,3,-4,nt
COc1ccc(-c2nc3c(C)cc(Br)cn3c2Cc2ccccc2C(F)(F)F)cc1OC,0,1,0,nt,nt
CCc1ccc(-n2c(O)cnc2Nc2nc(C)cc(C)n2)cc1,9.5*,-4,-4,-8,7.0*
COc1cc(C(=O)NCC(=O)N/N=C/c2ccc(-c3cccc([N+](=O)[O-])c3)o2)cc(OC)c1OC,5.3*,0,-2,-2,3
CCC(=O)Nc1ccc(C(=O)N/N=C/c2c(C)[nH]c3ccccc23)cc1,6.5*,2,-5,-4,4.9*
CC(C)CN1C(=O)c2ccccc2C1(O)Cc1ccccc1 (configuration not stated),0,5,4,-5,nt
C=CCCC(=O)N1CCC(C(=O)NCC2COc3ccccc3O2)CC1 (configuration not stated),nt,-7,0,nt,nt
Cc1ccc(NC2=CC(=O)C(=O)c3ccccc32)c(C)c1,0,-5,-2,-2,nt
COc1ccc(/C=N/NC2=NS(=O)(=O)c3ccccc32)cc1OC,4.8*,0,2,-5,4
C=CCN(CC#CC(=C)C)CC1CC1,nt,3,4,nt,nt
CC1C(=O)NN=C1C(=O)N/N=C\C(Br)=C\c1ccccc1 (configuration not stated),5.7*,-4,-9,-6,4
CCOC(=O)[C@@]12CCCC=C1N(CCc1ccc(Cl)cc1)C(=O)[C@H]2CC(=O)NCC12CC3CC(CC(C3)C1)C2,nt,0,2,nt,nt
Cc1c(OCC(=O)N(C)C)ccc2c(-c3ccccc3)cc(=O)oc12,18*,2,-4,-6,16*
CCOC(=O)C1=C(CSc2nc3c(cc2C#N)CN(C)CC3)OC(N)=C(C#N)C1c1ccncc1 (configuration not stated),2,1,2,-3,nt
COc1ccc2ccccc2c1-c1c(C(=O)c2ccc(Br)cc2)[nH]c(N)c1C(=O)NC1CCCCC1,nt,-6,-7,nt,nt
COc1ccc(C=CC(C)=NNC(=O)c2ccncc2)cc1,5.3*,-2,-6,-4,6.0*
COC(=O)[C@]12C[C@H](CC(=O)N3CCSCC3)C(=O)N(Cc3ccccc3)C1=C[C@H](C(C)C)O[C@@H]2C1CC1,1,-4,-2,nt,nt
